# Experimental data from PubChem BioAssay (NCATS).
# Several values for one entry are separate records, joined by “and”; a condition that tells them apart may be missing. Equal values may be shown once. Results filed as inconclusive are left out. Entries that show only a call come without a potency. Values without a mark were called inactive. Activity calls are given as the source filed them. The call rests on the fitted dose curve; in most records, active means well fitted inhibition curve with a large enough effect; inconclusive means small, poorly fitted or top-dose-only effect; inactive means flat fitted curve, though single readings scatter.
# What was measured:
# HaCat [1] = assay: Cytotoxic Profiling of Annotated Libraries Using Quantitative High-Throughput Screening (AID 1296008); conditions: Five cell lines viability, CellTiter-Glo ATP luminescence, 48-72 h; max response: hits give low values
# Method in brief: (§1)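 Compounds were pin-transferred onto cells and incubated 48 or 72 hr at 37 degree Celsius, 95% humidity. CellTiter-Glo was added, plates sat 10 min at room temperature, then ATP-coupled luminescence was imaged as the viability read-out.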
# NIH3T3 [2] = assay: as above; conditions: Five cell lines viability, CellTiter-Glo ATP luminescence, 48-72 h; max response: hits give low values
# Method in brief: as §1
# HACAT [3] = assay: qHTS assay to identify novel small-molecules to repurpose for Merkel cell carcinoma treatment (AID 1296009); conditions: MCC and control cell lines, CellTiter-Glo viability, 72 h; series mostly up to 44.8 µM
# Method in brief: (§2)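 Luminescence from CellTiter-Glo, read 10 min after addition at room temperature, reported viability following a 72 hr, 37 degree celsius treatment with NPC or MIPE compounds in titration; values normalized to plate controls.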
# HEK293T = assay: as above; conditions: MCC and control cell lines, CellTiter-Glo viability, 72 h; at 44.8 µM (top of the series) unless noted
# Method in brief: as §2
# NIH3T3 [4] = assay: as above; conditions: MCC and control cell lines, CellTiter-Glo viability, 72 h; at 44.8 µM (top of the series) unless noted
# Method in brief: as §2
# KB-3-1 = assay: Cytotoxic Profiling of Annotated Libraries Using Quantitative High-Throughput Screening (AID 1296008); conditions: Five cell lines viability, CellTiter-Glo ATP luminescence, 48-72 h; max response: hits give low values
# Method in brief: as §1
# MCC-13 = assay: qHTS assay to identify novel small-molecules to repurpose for Merkel cell carcinoma treatment (AID 1296009); conditions: MCC and control cell lines, CellTiter-Glo viability, 72 h; series mostly up to 46 µM
# Method in brief: as §2
# MCC-26 = assay: as above; conditions: MCC and control cell lines, CellTiter-Glo viability, 72 h; series mostly up to 46 µM
# Method in brief: as §2
# MKL-1 = assay: as above; conditions: MCC and control cell lines, CellTiter-Glo viability, 72 h; series mostly up to 46 µM
# Method in brief: as §2
# MKL-2 = assay: as above; conditions: MCC and control cell lines, CellTiter-Glo viability, 72 h; series mostly up to 46 µM
# Method in brief: as §2
# Further: nearly all actives have a fitted effect of over 60% in size.
# Potency means the concentration at half of the fitted maximal effect.
smiles,measurement,setting,value
CCN(Cc1cccnc1)C(=O)CN(c1ccc(OC)nc1)S(=O)(=O)c1ccccc1C,outcome,HaCat [1],inactive
same,outcome,NIH3T3 [2],inactive
same,Potency,HACAT [3],inactive
same,outcome,HEK293T,inactive
same,outcome,NIH3T3 [4],inactive
CC1CCCCN1S(=O)(=O)c1ccc(N2CCCC2=O)cc1 (stereo not drawn),max response,HaCat [1],-10.9%
same,max response,KB-3-1,-2.83%
same,outcome,HEK293T,inactive
C[C@@H]1O[C@@H](O[C@H]2[C@H](O[C@H]3CC[C@@]4(C)C(CC[C@]5(C)C4C=C[C@]46OC[C@@]7(CCC(C)(C)C[C@H]74)[C@@H](O)C[C@]65C)[C@]3(C)CO)O[C@H](CO)[C@@H](O)[C@@H]2O[C@@H]2O[C@H](CO)[C@@H](O[C@@H]3O[C@@H](C)[C@H](O)[C@@H](O)[C@H]3O)[C@H](O)[C@H]2O)[C@H](O)[C@H](O)[C@H]1O (stereo partly drawn),max response,KB-3-1,-30.1%
COC1/C=C/C(C)(O)C(SCC(N)C(=O)O)CC(=O)OC(C)C(C)CC/C=C/1C (stereo not drawn),outcome,HaCat [1],inactive
same,max response,KB-3-1,0.268%
same,Potency,HACAT [3],inactive
same,outcome,HEK293T,inactive [at 17.4 µM]
CC(C)[C@@H](CS(=O)(=O)C(C)C)N1C(=O)[C@@](C)(CC(=O)O)C[C@H](c2cccc(Cl)c2)[C@H]1c1ccc(Cl)cc1,max response,HaCat [1],-29%
same,Potency,NIH3T3 [2],6.51 µM (active) and 7.41 µM (active)
CCNCc1nc2c(N)nc3ccccc3c2n1CC(C)(C)O,outcome,HaCat [1],inactive
same,outcome,NIH3T3 [2],inactive
same,Potency,HACAT [3],inactive
same,outcome,NIH3T3 [4],inactive
CCOCCOC(=O)/C=C/c1ccc(OC)cc1,max response,HaCat [1],-19.2%
same,max response,NIH3T3 [2],-3.67%
same,outcome,HEK293T,inactive
same,outcome,MCC-13,inactive
same,outcome,MCC-26,inactive
same,Potency,MKL-1,inactive
same,Potency,MKL-2,inactive
c1cc(Nc2cc(C3CC3)[nH]n2)nc(Nc2ccc3nc[nH]c3c2)n1,Potency,KB-3-1,1.3 µM (active)
CCCCCCOc1cc2c(cc1N(C)c1ncc(C(=O)O)cn1)C(C)(C)CCC2(C)C,outcome,HaCat [1],inactive
same,outcome,NIH3T3 [2],inactive
same,outcome,NIH3T3 [4],inactive
C=CC(=O)N1CCN(C(=O)CNc2cc(I)c(Cl)cc2O)CC1,outcome,HaCat [1],inactive
same,Potency,KB-3-1,20.6 µM (active)
same,Potency,HACAT [3],inactive
CC1(C)CC(NC(=O)C(=O)Nc2ccc(Br)cc2)CC(C)(C)N1,Potency,KB-3-1,4.61 µM (active)
CC1(C)CC(=O)C2=C(C1)NC(=S)NC2c1cccc(O)c1 (stereo not drawn),Potency,KB-3-1,0.82 µM (active)
O=C(CO)[C@@H](O)[C@H](O[C@@H]1O[C@H](CO)[C@H](O)[C@H](O)[C@H]1O)[C@H](O)CO,max response,HaCat [1],-14%
same,max response,KB-3-1,5.5%
same,outcome,HEK293T,inactive
O=C(N/N=C/c1ccc(O)c(O)c1)c1cc2ccccc2cc1O,max response,HaCat [1],-0.414%
same,max response,KB-3-1,7.95%
same,outcome,HEK293T,inactive [at 17.4 µM]
Cc1cccc(-c2[nH]c(Cc3cccc(C(N)=O)c3)nc2-c2ccc3nccnc3c2)n1,outcome,HaCat [1],inactive
same,max response,KB-3-1,-5.51%
same,outcome,HEK293T,inactive
CCN(CC)c1ccc2c(O)c(C=Nc3ccc(CC(=O)O)c(-c4c5c(nc6ccccc46)CCC(C(=O)NN)C5)c3)c(=O)oc2c1 (stereo not drawn),Potency,KB-3-1,5.8 µM (active)
COc1cc(Nc2nc3c(s2)CCCC3c2ccc(F)cc2)ccc1-n1cnc(C)c1 (stereo not drawn),Potency,KB-3-1,18.4 µM (active)
Cc1ccc(N)cc1O,outcome,HaCat [1],inactive
same,max response,KB-3-1,-6.12%
same,Potency,HACAT [3],inactive
same,Potency,MKL-1,6.11 µM (active)
same,Potency,MKL-2,6.11 µM (active)
CC(=O)OC/C=C(\C)C(CC1C(C)=C(OC(C)=O)C(=O)C2C(C)(C)C(O)CCC12C)OC(C)=O (stereo not drawn),outcome,HaCat [1],inactive
same,outcome,KB-3-1,inactive
same,Potency,HACAT [3],inactive
C[C@@H]1CCC2C(C)(C)[C@H](O)CC[C@]2(C)[C@@]12Cc1c(O)cc3c(c1O2)CN([C@@H](CCC(=O)O)C(=O)O)C3=O (stereo partly drawn),outcome,HaCat [1],inactive
same,max response,KB-3-1,6.48%
same,outcome,HEK293T,inactive [at 17.4 µM]
C=C1C[C@@]23CCC4[C@@](C)(CCC[C@@]4(C)C(=O)OC)C2CC[C@@H]1C3 (stereo partly drawn),outcome,HaCat [1],inactive
same,max response,NIH3T3 [2],0.656%
same,Potency,HACAT [3],inactive
same,outcome,HEK293T,inactive
c1ccc(-c2csc(N3CCOCC3)n2)cc1,max response,HaCat [1],-7.34%
same,max response,KB-3-1,8.26%
same,outcome,HEK293T,inactive
O=C(O)c1c(O)c(-c2ccccc2)nc2ccccc12,outcome,HaCat [1],inactive
same,outcome,NIH3T3 [2],inactive
same,outcome,MCC-13,inactive
same,outcome,MCC-26,inactive
same,Potency,MKL-1,inactive
same,Potency,MKL-2,inactive
same,outcome,NIH3T3 [4],inactive
Cn1cc(-c2ccc3nnc(Sc4ccc5nn(C)cc5c4)n3n2)cn1,max response,HaCat [1],-20.1%
same,outcome,KB-3-1,inactive
same,outcome,HEK293T,inactive
N#Cc1ccc(-c2cnc3[nH]cc(NC(=O)c4cccnc4)c3c2)cc1,max response,KB-3-1,-24.8%
CC(C)N(CCCCOCC(=O)NS(C)(=O)=O)c1cnc(-c2ccccc2)c(-c2ccccc2)n1,outcome,HaCat [1],inactive
same,max response,NIH3T3 [2],-0.443%
same,Potency,HACAT [3],inactive
same,outcome,HEK293T,inactive
CCNC(=O)Nc1ncc(-c2cc(-c3c(C)cc(OC)cc3C)nc(-c3cnccn3)n2)s1,outcome,HaCat [1],inactive
same,max response,KB-3-1,1.64%
same,Potency,HACAT [3],inactive
same,outcome,HEK293T,inactive
